Experiments:
Conditions in all cases: concentration: 1 μM, replicates: in singlicate; n = 1
[1] = test system: CDKL5
[2] = test system: CHEK1
[3] = test system: CHEK2
[4] = test system: CIT
[5] = test system: CLK1
[6] = test system: CLK2
[7] = test system: CLK3
[8] = test system: CLK4
[9] = test system: CSF1R-autoinhibited
[10] = test system: CSF1R
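Further: KINOMEscan kinase panel screen.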

SMILES | %Inh [1] [%] | %Inh [2] [%] | %Inh [3] [%] | %Inh [4] [%] | %Inh [5] [%] | %Inh [6] [%] | %Inh [7] [%] | %Inh [8] [%] | %Inh [9] [%] | %Inh [10] [%]
Cc1c(Cn2c3ccccc3n3c(=O)cc(N4CCOCC4)nc23)cccc1C(F)(F)F [GSK2306394] | 0 | 12 | 0 | 30 | 18 | 11 | 0 | 20 | 0 | 0
CNCc1ccc2nc(NC(=O)c3ccc(C(C)(C)C)cc3)cn2c1 | 23 | 5 | 0 | 0 | 87 | 22 | 0 | 3 | 2 | 42
O=C1NC(=O)C(c2ccc(Cl)cc2)=C1Nc1cccc(Cl)c1 [SB-317651] | 0 | 0 | 0 | 0 | 91.6 | 34 | 2 | 16 | 6 | 13
CC[C@@H]1CO[C@H](C(=O)Nc2ccccc2)CN1c1cc(-c2ccc3c(N)n[nH]c3c2)nc(NC)n1 [GSK2376236] | 0 | 2 | 29 | 98.5 | 37 | 0 | 7 | 0 | 0 | 12
Cn1cncc1-c1cc2c(Nc3ccc(OCc4ccccc4)cc3)ncnc2cn1 [GW281179] | 1 | 2 | 0 | 6 | 17 | 0 | 0 | 14 | 0 | 0
Cc1ccc(NC(=O)Nc2ccc(Cl)c(C(F)(F)F)c2)cc1-c1ccc(C(=O)Nc2ccncc2)cc1 [GSK1398470] | 6 | 0 | 0 | 90.6 | 14 | 3 | 0 | 24 | 0 | 30
Cn1cnc2c(N)ncnc21 [SKF-97623] | 0 | 0 | 24 | 1 | 6 | 0 | 2 | 0 | 41 | 0
Cn1cncc1C(=O)NC1CCN(c2ccnc(Nc3ccc(F)cc3)n2)C1 (stereo not drawn) [GSK1379717] | 0 | 0 | 0 | 0 | 23 | 0 | 0 | 0 | 0 | 6
COc1cc2ncnc(Nc3cccc(Br)c3)c2cc1OC.Cl [GI230329] | 0 | 0 | 54 | 53 | 31 | 0 | 0 | 15 | 44 | 4
COc1ccc(-c2coc3ccc(-c4nnc(C)o4)cc23)cc1 | 51 | 0 | 13 | 16 | 3 | 22 | 0 | 27 | 7 | 9
Cc1ccc(-c2nc(Nc3ccncc3)c3ccccc3n2)s1 [GSK189015] | 14 | 22 | 0 | 42 | 35 | 0 | 0 | 28 | 0 | 4
Cc1ccc(NC(=O)c2ccc(Cl)cc2)cc1-c1ccc(C(=O)Nc2ccncc2)cc1 [GSK1398467] | 0 | 16 | 0 | 69 | 3 | 100 | 0 | 15 | 0 | 97.1
Cc1nccc(-c2c(-c3ccc(F)cc3)ncn2CCCN2CCOCC2)n1.Cl [SB-282975] | 0 | 7 | 14 | 21 | 21 | 5 | 18 | 0 | 0 | 0
COc1cccc(CNC(=O)NC2CCN(c3ccnc(Nc4ccc(F)cc4)n3)C2)c1 (stereo not drawn) [GSK1379723] | 6 | 5 | 0 | 19 | 19 | 0 | 0 | 8 | 10 | 2
COC(=O)C(Cc1ccccc1)NC(=O)NC1CCN(c2ccnc(Nc3ccc(F)cc3)n2)C1 (stereo not drawn) [GSK1379714] | 1 | 86 | 14 | 6 | 5 | 0 | 0 | 13 | 35 | 1
CCn1c(-c2c(N)noc2C)nc2cnccc21 [SB-737856] | 0 | 0 | 0 | 22 | 26 | 0 | 0 | 13 | 0 | 14
CC(=O)c1c(C)c2cnc(Nc3ccn(C)n3)nc2n(C2CCCC2)c1=O | 0 | 0 | 0 | 4 | 19 | 16 | 0 | 9 | 12 | 0
CC(C)c1cc(-c2ccc3c(N)n[nH]c3c2)nc(N)n1 [GSK2250882] | 0 | 0 | 84 | 5 | 59 | 21 | 0 | 62 | 6 | 5
COc1ccc2cc(-c3nc(-c4ccccc4C(C)C)[nH]c3-c3ccncc3)ccc2c1 [SB-660566] | 37 | 4 | 0 | 28 | 12 | 0 | 0 | 0 | 0 | 8
COc1ccc(Nc2nccc(-c3ccc(NC(=O)c4cc5cc(F)ccc5[nH]4)cc3)n2)cc1 [GSK1229496] | 0 | 100 | 26 | 0 | 5 | 0 | 19 | 18 | 15 | 0
COc1ccc(Nc2nccc(N3CCC(NC(=O)c4cc5ccccc5s4)C3)n2)cc1 (stereo not drawn) [GSK1379738] | 0 | 100 | 0 | 0 | 24 | 7 | 4 | 0 | 0 | 19

— paper PMC5540273 (PLoS ONE, 2017)
